Test results published in PubChem BioAssay AID651965 (National Center for Advancing Translational Sciences (NCATS), 2013).
Among all 340,000 compounds or so, about 6,400 (1.9%) were called active. Another 4% or so got no clear call; they are omitted. Calls follow the shape of the dose curve; as a rule, active = well fitted falling curve with a large enough effect; inconclusive = small, poorly fitted or top-dose-only effect; inactive = no such curve, though single readings can be large or run the other way. Only a selection was taken, and actives are over-represented in it overall.

molecular target: ATP-dependent Clp protease proteolytic subunit (Bacillus subtilis (strain 168)) (UniProt P80244); assay: qHTS Assay for Activators of ClpP; also: the source files actives as falling curves though it sought activators and does not explain the sign; nearly all actives have a fitted effect of over 65% in size; conditions: purified B. subtilis ClpP, FRET peptide cleavage, 20 min; series mostly up to 57.5 µM; activity change, negative = active: at the top concentration
Text: The Clp protease proteolytic subunit (ClpP) is the core unit of the Clp complex belonging to the peptidase family S14 that hydrolyzes protein into small peptides in the presence of ATP and magnesium. It is ubiquitously expressed and is the major protease in bacteria. […] Unlike common antibiotics that simply interfere with the essential enzyme activity, ADEP binding activates the ClpP core in the absence of the regulatory Clp-ATPases leading to uncontrolled proteolysis and eventually cell death. Activators binding to the docking site on ClpP can also block formation of the ClpXP and ClpA/C-P holoenzyme complexes interfering with the normal biological functions of ClpP and thus have the potential to become new anti-microbials.
To identify activators of ClpP, a FRET based quenching reversal assay was developed using a purified B. subtilis ClpP and a decapeptide substrate (FRET-FV). The FRET-FV is tagged with a fluorescent molecule amino benzoic acid (donor) at the N-terminus and a nitrotyrosine quencher (acceptor) at the C-terminus. FRET-FV cleaves upon activation of ClpP with ADEP treatement and reverses the quenching effect of the nitrotyrosine causing an increase in fluorescence emission signal at 430nm. This assay was used to screen the Molecular Libraries Small Molecule Repository (MLSMR).
NIH Molecular Libraries Probe Production Centers Network [MLPCN]
NIH Chemical Genomics Center [NCGC]
Assay Submitter (PI): Michael Maurizi, National Cancer Institute
Two and a half microL/well of purified enzyme solution (final concentrations 10 microg/mL B. subtilis ClpP in 100 mM Tris/HCl pH8, 100 mM KCl, 0.05% low protease BSA, 2.5% glycerol, 0.01% Tween-20 buffer) was dispensed into 1536-well assay plates (Greiner, black solid, medium-binding plates) with Aurora Discovery BioRAPTR Flying Reagent Dispenser (FRD, Beckton-Dickenson). Compound solution (23 nL) was transferred to the assay plate using Kalypsys pin tool equipped with a 1536-pin tool. […] FRET signals at time 0 and after 20 min room temperature incubation were obtained using the PerkinElmer Envision plate reader with 320nm excitation and 430nm emission filters. Delta FRET value (Time 20 - Time 0) was calculated and normalized to the delta FRET value of positive control ADEP (5.8 microM final concentration) and negative control DMSO and no enzyme wells.
Potency is read from the fitted curve at half-maximal effect.

Structure (SMILES)	activity change, negative = active	Potency
CCCCOc1ccc(C(=O)NO)cc1	1.01% (inactive)	
CCc1nc2c(OCc3ccccc3)cccn2c1N(C)C(=O)c1ccco1	0.312% (inactive)	
Cc1cc(=O)oc2cc(OC(C)C(=O)NCCc3ccc(S(N)(=O)=O)cc3)ccc12 (stereo not given)	3.63% (inactive)	
O=C1[C@H]2[C@@H](c3ccc(C(F)(F)F)cc3)N[C@]3(CCCN(Cc4ccc(Cl)cc4)C3=O)[C@H]2C(=O)N1Cc1ccccc1	1.88% (inactive)	
CN(C(=O)c1cc2c(=O)n3ccccc3nc2s1)C1CCCCC1		3.16 µM (active)
CCCNC(=O)C1(C)CCCN(C(=O)c2cccc(OC(C)=O)c2C)C1 (stereo not given)	-0.0684% (inactive)	
COc1ccc(NC(=O)CN2CCN(S(=O)(=O)c3ccc(F)cc3)CC2)cc1Cl	3.19% (inactive)	
O=C(c1cnn2c1NC(=C1CC1)C=C2C(F)F)N1CCc2ccccc2C1	0.979% (inactive)	
CC(C)n1c(-c2cccs2)nc2ccccc21		3.98 µM (active)
O=C(NC(c1ccc(-c2ccccc2)cc1)c1cnccn1)C1CCN(CCOc2ccc(Cl)cc2Cl)CC1 (stereo not given)	-2.84% (inactive)	
Cc1cccc(-n2c(N)c(C(=O)N3CCN(C)CC3)sc2=S)c1		17.8 µM (active)
O=C(NNc1ncnc2c1cnn2-c1ccccc1)c1ccco1	-1.68% (inactive)	
COCC(C)NC(=O)c1ccc(-n2nc(C(F)(F)F)cc2-c2cccs2)cc1 (stereo not given)	-3.54% (inactive)	
COc1cc2c(cc1NC(=O)CN1CCN(S(=O)(=O)c3ccc(F)cc3)CC1)oc1ccccc12		11.2 µM (active)
O=C(Nc1ccc2nc(SCC(=O)N3CCc4ccccc43)sc2c1)c1ccccc1F	1.34% (inactive)	
CCc1cc(=O)oc2cc(C)cc(OCC(=O)N3CCC[C@@H]3C(=O)O)c12	4.5% (inactive)	
O=c1cc(CN2CCN(S(=O)(=O)/C=C/c3ccccc3)CC2)c2ccc(O)cc2o1		10 µM (active)
O=C(COc1ncnc2ccccc12)NC(=O)NCc1ccccc1	-0.394% (inactive)	
CC(=O)c1sc2nc(SCC(=O)N3CCCCC3)[nH]c(=O)c2c1C		31.6 µM (active)
NC(=O)c1ccc(NC(=O)COC(=O)c2c3c(nc4ccccc24)/C(=C\c2ccc4c(c2)OCO4)CCC3)cc1	1.3% (inactive)	
CCCOc1ccc(F)cc1-c1cc(C(=O)Nc2ccc(F)cc2)[nH]n1	-0.0166% (inactive)	
COc1ccccc1N1CCN(CCCCOc2ccc(F)cc2)CC1	0.387% (inactive)	

Structure (SMILES)	activity change, negative = active	Potency
C(=Nc1ccc(/C=C/c2ccnc3ccccc23)cc1)c1cc2c3c(c1)CCCN3CCC2	-19.7% (inactive)	
COc1ccccc1-c1cc2nc(NCc3cccc(Cl)c3)ccn2n1	4.4% (inactive)	
Cc1ccc(Cc2c(-c3ccco3)nc3ccc(Cl)cn23)cc1	-11.6% (inactive)	
O=C(NCc1ccco1)c1cnn2c(C(F)(F)F)cc(-c3ccco3)nc12	-13.7% (inactive)	
COCCn1c(=S)[nH]c2cc(C(=O)NCCc3ccc(OC)c(OC)c3)ccc2c1=O	-0.199% (inactive)	
O=C1COc2ccc(-c3csc(-c4ccc(Cl)cc4)n3)cc2N1	3.36% (inactive)	
C=CCn1c(SCn2nnc3ccccc3c2=O)nnc1-c1ccc(Cl)cc1	-1.24% (inactive)	
Clc1ccc(-c2cccc3nccn23)cc1	4.02% (inactive)	
CC(C)(C)c1ccc(C(=O)C[N+]2(C)CCCc3ccccc32)cc1 (stereo not given)	0.0913% (inactive)	
COc1cccc(N(CC(=O)Nc2cccc(F)c2)S(C)(=O)=O)c1	-0.426% (inactive)	
Cc1ccc2nc(-c3ccc(SCC(=O)Nc4cc(C)on4)nc3)[nH]c2c1		31.6 µM (active)
C[C@@H]1CN([C@H](C)CO)C(=O)CCCn2nncc2CO[C@@H]1CN(C)S(=O)(=O)c1cccc(C#N)c1	-4.62% (inactive)	
Cc1cccc(CN2CCN(C3CN(Cc4ccccc4)S(=O)(=O)C3)CC2)c1 (stereo not given)	1.14% (inactive)	
CC(=O)Nc1cc(-c2cccc(CO)c2)cn2c(-c3cccc(C(F)(F)F)c3)cnc12	-10.7% (inactive)	
CCn1c2ccccc2c2cc(NC(=O)COc3ccc(C)cc3C)ccc21	-24.8% (inactive)	
COc1ccc(-c2csc(C(O)c3cccc(Cl)c3)n2)cn1 (stereo not given)	-0.133% (inactive)	
NC(c1csc(NC(=O)Nc2ccccc2Oc2ccccc2)n1)c1ccccc1Cl (stereo not given)	-6.76% (inactive)	
COc1cncc(-c2cnc3sc(NCCc4ccccn4)nn23)c1	-1.28% (inactive)	
CCc1ccc(C(=O)COC(=O)c2ccco2)cc1	0.893% (inactive)	
O=S1(=O)CC(N2CCSCC2)CN1Cc1cn(Cc2cccc(Cl)c2)nn1 (stereo not given)	1.24% (inactive)	
Cc1ccc(S(=O)(=O)N2CCN(c3ccccc3)CC2)cc1C		17.8 µM (active)
CCOC(=O)CSc1nnc(CNC(=O)c2ccco2)n1-c1ccc(F)cc1	-4.96% (inactive)	

Structure (SMILES)	activity change, negative = active	Potency
O=C(CSc1n[nH]c(-c2ccccc2)n1)N1CCCCC1	1.34% (inactive)	
CCOc1ccc2[nH]c(=O)c(CN(CCCO)C(C)=O)cc2c1		28.2 µM (active)
O=C(CCC1CCCN(C(=O)Cc2ccc(F)cc2)C1)N1CCN(c2ccccn2)CC1 (stereo not given)	-1.11% (inactive)	
CC1CCCC(C)N1C(=O)COC(=O)c1ccccc1C(=O)c1ccccc1 (stereo not given)	-4.22% (inactive)	
CCCCN(C(=O)c1ccc(C)o1)c1c(N)n(CCCC)c(=O)[nH]c1=O	0.476% (inactive)	
COc1cccc(-c2nnc(SCCOc3ccc4c(C)cc(=O)oc4c3)o2)c1		28.2 µM (active)
CCOC(=O)C1Cn2c(nc3c(c2=O)C(C)(CC)Cc2ccccc2-3)S1 (stereo not given)		28.2 µM (active)
Clc1ccc(Cc2nnc(-c3cccs3)o2)cc1	-4.92% (inactive)	
C[C@@H]1CN([C@@H](C)CO)C(=O)c2cc(Br)cnc2O[C@H]1CN(C)Cc1ccc(-c2ccccc2)cc1	-0.688% (inactive)	
COc1ccccc1-c1nnc(-c2ccc(F)cc2)o1	-0.414% (inactive)	
COc1cccc(-c2cc3nc(NCc4ccccc4OC)n(C)c(=O)c3s2)c1	4.47% (inactive)	
O=[N+]([O-])c1ccc(CN2CC(N3CC=CC3)CS2(=O)=O)cc1 (stereo not given)	1.65% (inactive)	
COc1cc2ccc(C(C)=O)c(O)c2cc1OC	3.45% (inactive)	
Fc1ccc2[nH]c3c(N4CCN(Cc5ccc6c(c5)OCO6)CC4)ncnc3c2c1	-28.2% (inactive)	
CN(C)c1cc[n+](Cc2ccccc2)cc1	-0.0614% (inactive)	
Cc1cc(NC(=O)CSCC(=O)NC(C)c2ccccc2)no1 (stereo not given)	-3.37% (inactive)	
CN(C)c1ccc(/C=C/c2sc3ccccc3[n+]2CCCCBr)cc1	0.0357% (inactive)	
COc1ccc(-c2nc(SCC(=O)N3CCOCC3)n[nH]2)cc1		15.8 µM (active)
C[C@H]1CN([C@@H](C)CO)C(=O)c2cc(C3=CCCCC3)cnc2O[C@@H]1CN(C)C(=O)Cc1ccccc1	-5.72% (inactive)	
CCOC(=O)c1[nH]c2ccc(OC)cc2c1NC(=O)CCN1CCN(Cc2ccccc2)CC1		31.6 µM (active)
O=C(Nc1cc(Br)ccc1F)c1nc[nH]c1C(=O)NCc1ccccc1	181% (inactive)	
